# PubChem BioAssay (NCATS)
# “And” between values parts separate entries of the source, which are not always exact repeats. Equal values may be shown once. Records with an inconclusive call do not appear. Values without a mark were called inactive. The source made the active and inactive calls. Calls come from the whole dose curve; as a rule, active = well fitted curve in the direction sought with a large enough effect; inconclusive = small, poorly fitted or top-dose-only effect, or another doubt; inactive = no such curve, though single readings can be large; an effect the other way counts as inactive or inconclusive.
# Legend:
# [1] = Viability qHTS for spleen associated tyrosine kinase inhibitor (SYKi) drug resistant MV4-11 cells (AID 1963824); details: SYKi-resistant MV4-11 viability, CellTiter-Glo, 72 h; series mostly up to 45 µM; note: nearly all actives have a fitted effect of over 35% in size
# Method in brief: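 CellTiter-Glo luminescence, read 10 min after reagent addition, reports viability after a 72 hr compound exposure. Cells are an MV4-11 line made resistant to SYK inhibition, seeded at 500 per well onto compound-containing plates.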
# [2] = Cellular viability qHTS for adrenocortical cancer (ACC) cell line SW-13 (AID 1963989); details: SW-13 ACC cells viability, CellTiter-Glo, 48 h; activity (max response): hits give low values; note: nearly all actives have a fitted effect of over 65% in size;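 for activity (max response): cells grown in serum-free medium with ITS supplement; % is set by controls: 0 for no effect and ±100 for the full control effect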
# Method in brief: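 IC50 and maximal-response values come from four-parameter logistic fits of titration data. SW-13 cells in serum-free medium received compounds (up to 46 uM final) for 48 h before CellTiter-Glo luminescence.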
# [3] = Cellular viability qHTS for adrenocortical cancer (ACC) cell line NCI-H295R (AID 1963990); details: CellTiter-Glo ATP luminescence, 48 h; series mostly up to 46.1 µM; note: nearly all actives have a fitted effect of over 60% in size
# Method in brief: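 Adrenocortical carcinoma cells, suspended at 300 000 cells/mL in serum-free DMEM plus ITS, rested overnight before pin transfer of compound. After two days' incubation, ATP-dependent luminescence was recorded and curve-fitted.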
# Potency is the fitted concentration of half-maximal effect.
Compound,Potency [1],Potency [2],activity (max response) [2],Potency [3]
OC[C@H]1O[C@@H](n2cnc3c(=S)nc[nH]c32)[C@H](O)[C@@H]1O,1.19 µM (active),9.2 µM (active),–,–
NS(=O)(=O)c1cc2c(cc1Cl)CN(C1CCCCC1)C2=O,inactive,–,0.796%,–
CC(=O)OCC1=C(C(=O)O)N2C(=O)[C@@H](NC(=O)CSc3ccncc3)[C@H]2SC1,inactive,–,10.5%,–
C=CCN1C[C@H](C(=O)N(CCCN(C)C)C(=O)NCC)CC2c3cccc4[nH]cc(c34)C[C@H]21 (stereo partly specified),16.6 µM (active),–,-6.18%,–
c1ccc(CC2=NCCN2)cc1,inactive,–,-11.9%,–
Cc1ccc(N)cc1O,9.69 µM (active),–,2.63%,–
CC(C)C(=O)Nc1cccc(C2CN3CCSC3=N2)c1 (stereo unspecified),inactive,–,-3.96%,–
COc1ccc(N(C)c2nc(C)nc3ccccc23)cc1,0.0042 µM (active),0.0112 µM (active),–,–
Nc1ccc(O)c(C(=O)O)c1,inactive,–,6.74%,–
CCOC(=O)NNc1nncc2ccccc12,inactive,–,4.25%,–
Cc1ccc(C(=O)Nc2ccc(CN3CCN(C)CC3)c(C(F)(F)F)c2)cc1C#Cc1cnc2[nH]ncc2c1,inactive,1.78 µM (active),–,–
CO[C@H]1/C=C/O[C@@]2(C)Oc3c(C)c(O)c4c(O)c(c5c(nc6cc(C)ccn65)c4c3C2=O)NC(=O)/C(C)=C\C=C\[C@H](C)[C@H](O)[C@@H](C)[C@@H](O)[C@@H](C)[C@H](OC(C)=O)[C@@H]1C,14.8 µM (active),25.1 µM (active),–,–
CCC(=O)O[C@]1(C(=O)CCl)[C@@H](C)C[C@H]2[C@@H]3CCC4=CC(=O)C=C[C@]4(C)[C@@]3(F)[C@@H](O)C[C@@]21C,15 µM (active) and 14.8 µM (active),–,-11.2% and -16.8%,–
C#C[C@]1(O)CC[C@H]2[C@@H]3CCc4cc(OC5CCCC5)ccc4[C@H]3CC[C@@]21C,11.9 µM (active),–,-6.39%,–
COc1ccc(/C=N/NC(=O)c2ccncc2)cc1OC,inactive,–,-2.5%,–
Cc1ccc(NC(=O)c2ccc3c(c2)OCCO3)cc1NC(=O)c1ccc2nc(OCCN3CCCC3)ccc2c1,0.0229 µM (active),0.802 µM (active),–,–
CC1CCc2c(N3CCC(O)CC3)c(F)cc3c(=O)c(C(=O)O)cn1c23 (stereo unspecified),inactive,–,-4.15%,–
NC(=O)c1cc(F)cc2c1C(=O)N(C1CCN(C3CCC(F)(F)CC3)CC1)C2,inactive,–,-0.81%,–
CC(Nc1ncnc2nc[nH]c12)c1cc2cccc(Cl)c2c(=O)n1-c1ccccc1 (stereo unspecified),2.59 µM (active),–,-2.7%,–
CCCC[C@@H](C=O)NC(=O)[C@H](CC(C)C)NC(=O)OCc1ccccc1,18.6 µM (active),–,-4.14%,–
CCCCC(CC)COC(=O)c1ccccc1C(=O)O (stereo unspecified),19.7 µM (active),–,6.28%,–
CCN(CC)CCOC(=O)C(Cc1cccc2ccccc12)CC1CCCO1 (stereo unspecified),inactive,–,-10.7%,–
O=C(/C=C\n1cnc(-c2cc(C(F)(F)F)cc(C(F)(F)F)c2)n1)NNc1ccccn1,2.63 µM (active),11.2 µM (active),–,–
Cc1cc(-c2cnn3c(NCC4CC(C)(O)C4)cc(Oc4cccnc4)nc23)ccc1C(=O)NC1CC1 (stereo unspecified),0.118 µM (active),–,-6.44%,–
O=C(O)C[C@H]1CCc2c1[nH]c1ccc(OCc3ccc(C4CCCC4)c(C(F)(F)F)c3)cc21,7.42 µM (active),–,5.55%,–
C/C=C1\NC(=O)[C@H]2CSSCC/C=C\[C@H](CC(=O)N[C@H](C(C)C)C(=O)N2)OC(=O)[C@H](C(C)C)NC1=O,0.0074 µM (active),0.0126 µM (active),–,–
CC1(C)O[C@@H]2C[C@H]3[C@@H]4C[C@H](F)C5=CC(=O)C=C[C@]5(C)[C@H]4[C@@H](O)C[C@]3(C)[C@]2(C(=O)CO)O1,18.6 µM (active),–,-3.16% and 0.473%,inactive
O[C@@H](c1cc(C(F)(F)F)nc2c(C(F)(F)F)cccc12)[C@H]1CCCCN1,9.44 µM (active),16.4 µM (active),–,5.17 µM (active)
Nc1ncnc2c1ncn2[C@@H]1O[C@H](CO)[C@@H](O)[C@H]1O,inactive,–,-13.6%,inactive
